Assay [1] concerns the target Voltage-gated inwardly rectifying potassium channel KCNH2 (Homo sapiens) (UniProt Q12809). Kind of assay: qHTS Assay for Small Molecule Inhibitors of the Human hERG Channel Activity (AID 588834).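 Note: lower thallium flux fluorescence means stronger hERG block; nearly all actives have a fitted effect of over 50% in size.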 Note: potency is the fitted concentration of half-maximal effect. A digest of the protocol:
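Measured: FluxOR fluorescence after thallium stimulation in U2OS cells transduced with hERG by baculovirus. Compounds pre-incubated around 10 min; medium Opti-MEM with 2% FCS. AC50 from Hill equation.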

Assay [2] deals with Glutaminase kidney isoform, mitochondrial (Homo sapiens) (UniProt O94925). Briefly: qHTS for Inhibitors of Glutaminase (GLS): LOPAC Validation (AID 624146). Note: nearly all actives have a fitted effect of over 60% in size. Note: potency is the fitted concentration of half-maximal effect. A digest of the protocol: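 Compounds were pin-transferred onto hKGA, after which L-glutamine (1 mM solution) and a detection mix of glutamate oxidase, HRP and Amplex Red were added. Initial and 30 min RT fluorescence reads were collected.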
Glutaminase kidney isoform, mitochondrial (Homo sapiens), sequence (O94925 whole entry, looked up, canonical isoform): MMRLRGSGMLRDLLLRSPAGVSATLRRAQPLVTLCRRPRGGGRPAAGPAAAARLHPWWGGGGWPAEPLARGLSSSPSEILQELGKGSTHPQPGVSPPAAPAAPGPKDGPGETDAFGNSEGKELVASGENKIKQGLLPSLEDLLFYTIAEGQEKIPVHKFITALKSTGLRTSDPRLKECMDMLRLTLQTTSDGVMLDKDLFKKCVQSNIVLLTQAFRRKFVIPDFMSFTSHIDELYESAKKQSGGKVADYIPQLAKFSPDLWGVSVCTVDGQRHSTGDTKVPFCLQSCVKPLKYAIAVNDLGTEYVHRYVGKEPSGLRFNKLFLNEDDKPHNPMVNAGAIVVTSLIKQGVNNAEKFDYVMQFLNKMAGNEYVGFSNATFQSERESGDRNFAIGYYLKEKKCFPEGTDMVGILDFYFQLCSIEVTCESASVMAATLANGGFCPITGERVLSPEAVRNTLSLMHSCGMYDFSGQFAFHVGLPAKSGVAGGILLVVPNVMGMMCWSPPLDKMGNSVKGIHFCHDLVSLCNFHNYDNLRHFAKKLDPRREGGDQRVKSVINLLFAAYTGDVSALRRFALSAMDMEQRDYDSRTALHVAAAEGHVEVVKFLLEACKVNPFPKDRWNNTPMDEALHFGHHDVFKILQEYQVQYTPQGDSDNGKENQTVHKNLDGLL
For orientation: qHTS replaces the single test concentration by a dilution series.

Assay [3] is described as follows: qHTS of Trypanosoma Brucei Inhibitors: LOPAC Validation (AID 624147). Note: 0% is about no effect. A digest of the protocol: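 TbPYK + substrate in 50 mM TEA pH 7.2, 100 mM KCl, 10 mM MgCl2, 0.05% BSA, 0.01% Tween-20; cpd pinned; ADP 130 uM final; 45 min RT; Kinase-Glo Plus 10 min; luminescence endpoint.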
In assay [4] the target is Glucagon-like peptide 1 receptor (Homo sapiens) (UniProt P43220). Briefly: qHTS of GLP-1 Receptor Agonists: LOPAC Validation (AID 624148).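 Note: 0% is about no effect; higher luminescence signal means agonism.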 A digest of the protocol:
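HEK293 cells stably co-expressing GLP-1R and a cAMP-responsive luciferase reporter, plated 12 hours before compound, then incubated 4-6 hr at 37 deg C. Luminescence read 12 min after detection reagent.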

The nature of assay [5]: qHTS of Nrf2 Activators: LOPAC Validation (AID 624149). For activation: 0% is about no effect. Note: potency is the fitted concentration of half-maximal effect. A digest of the protocol: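 AREc32_Fluc cells, 1000/well in OPTI-MEM with 5% FBS, grown overnight, then exposed to compounds for 24 hr at 37 deg C, 5% CO2. ARE-driven firefly luciferase read by Steady-Glo luminescence after 30 min at RT.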
Assay [6] can be described thus: HTS Assay for Allosteric Antagonists of the Human D2 Dopamine Receptor: Hit Validation in HTRF (AID 624455). Note: potency is the fitted concentration of half-maximal effect.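 Note: stable D1 dopamine receptor cell line scored for blocking the D1 response.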 In outline: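 Hit validation in cells stably expressing the D1 dopamine receptor, run in HTRF format. Compounds were tested for their ability to inhibit the D1-mediated response.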
(Time-resolved FRET reads energy transfer from a long-lived donor to a nearby acceptor.)

Assay [7] can be described thus: qHTS assay for small molecule agonists of the antioxidant response element (ARE) signaling pathway (AID 651741; active = well fitted activation curve with a large enough effect in the signal ratio; the % refers to the signal ratio; note: potency is the fitted concentration of half-maximal effect). A digest of the protocol: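 CellSensor ARE-bla HepG2 cells (2,000/well) carrying ARE-driven beta-lactamase, exposed 16 h at 37 C. LiveBLAzer B/G FRET substrate added for 2 h at room temperature; fluorescence intensity read.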
Assay [8] in a line: qHTS assay for environmental chemicals that activate the Aryl hydrocarbon Receptor (AhR) signaling pathway (AID 651777). Note: % of control where 0% means no effect; nearly all actives have a fitted effect of over 15% in size. The note with it: 1A2-DRE human hepatoma cells, luciferase, 24 h; stronger effect = higher value. A digest of the protocol: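 Human hepatoma 1A2-DRE cells, stably carrying a dioxin response element and CYP1A2 promoter driving luciferase, were exposed to compounds for 24 hr at 37 C and 5% CO2. Luciferase signal was then read after 30 min One-Glo at room temperature.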

Values without a mark were called inactive. Results filed as inconclusive are left out. Calls of active or inactive are those of the source. Unless noted, calls come from the whole dose curve; as a rule, active = well fitted curve in the direction sought with a large enough effect; inconclusive = small, poorly fitted or top-dose-only effect, or another doubt; inactive = no such curve, though single readings can be large; an effect the other way counts as inactive or inconclusive.

Voltage-gated inwardly rectifying potassium channel KCNH2 (Homo sapiens), sequence (Q12809 whole entry, looked up): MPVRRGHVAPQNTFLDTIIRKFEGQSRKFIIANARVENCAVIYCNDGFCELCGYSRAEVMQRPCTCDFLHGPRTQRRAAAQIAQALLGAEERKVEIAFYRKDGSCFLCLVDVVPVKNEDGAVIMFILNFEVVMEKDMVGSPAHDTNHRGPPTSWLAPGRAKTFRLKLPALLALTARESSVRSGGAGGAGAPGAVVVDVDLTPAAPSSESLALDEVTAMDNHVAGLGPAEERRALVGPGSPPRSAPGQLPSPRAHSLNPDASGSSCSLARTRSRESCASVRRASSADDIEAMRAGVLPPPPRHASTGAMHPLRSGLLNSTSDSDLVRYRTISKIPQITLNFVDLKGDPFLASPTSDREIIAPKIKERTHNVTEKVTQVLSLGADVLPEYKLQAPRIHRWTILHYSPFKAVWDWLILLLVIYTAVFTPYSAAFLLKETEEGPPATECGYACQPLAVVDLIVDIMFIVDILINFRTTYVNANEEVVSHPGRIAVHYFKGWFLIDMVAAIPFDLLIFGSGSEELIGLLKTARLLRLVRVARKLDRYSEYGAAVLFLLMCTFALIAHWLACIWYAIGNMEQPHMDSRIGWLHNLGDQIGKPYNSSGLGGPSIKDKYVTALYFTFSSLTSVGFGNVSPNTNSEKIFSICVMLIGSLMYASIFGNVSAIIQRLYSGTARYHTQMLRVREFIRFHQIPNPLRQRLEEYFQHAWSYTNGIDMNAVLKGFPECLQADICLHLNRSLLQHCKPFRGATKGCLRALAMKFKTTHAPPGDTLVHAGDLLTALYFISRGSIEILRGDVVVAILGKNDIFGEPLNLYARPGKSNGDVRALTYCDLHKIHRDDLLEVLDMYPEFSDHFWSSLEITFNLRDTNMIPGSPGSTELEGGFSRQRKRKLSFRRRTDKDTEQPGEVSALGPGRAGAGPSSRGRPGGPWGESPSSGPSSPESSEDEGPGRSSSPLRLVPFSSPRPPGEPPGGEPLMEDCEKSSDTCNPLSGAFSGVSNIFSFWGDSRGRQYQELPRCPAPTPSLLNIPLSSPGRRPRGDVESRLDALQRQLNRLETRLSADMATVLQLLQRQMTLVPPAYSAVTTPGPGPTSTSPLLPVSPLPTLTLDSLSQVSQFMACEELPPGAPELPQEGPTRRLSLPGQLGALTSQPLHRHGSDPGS
Glucagon-like peptide 1 receptor (Homo sapiens), sequence (P43220 whole entry, looked up): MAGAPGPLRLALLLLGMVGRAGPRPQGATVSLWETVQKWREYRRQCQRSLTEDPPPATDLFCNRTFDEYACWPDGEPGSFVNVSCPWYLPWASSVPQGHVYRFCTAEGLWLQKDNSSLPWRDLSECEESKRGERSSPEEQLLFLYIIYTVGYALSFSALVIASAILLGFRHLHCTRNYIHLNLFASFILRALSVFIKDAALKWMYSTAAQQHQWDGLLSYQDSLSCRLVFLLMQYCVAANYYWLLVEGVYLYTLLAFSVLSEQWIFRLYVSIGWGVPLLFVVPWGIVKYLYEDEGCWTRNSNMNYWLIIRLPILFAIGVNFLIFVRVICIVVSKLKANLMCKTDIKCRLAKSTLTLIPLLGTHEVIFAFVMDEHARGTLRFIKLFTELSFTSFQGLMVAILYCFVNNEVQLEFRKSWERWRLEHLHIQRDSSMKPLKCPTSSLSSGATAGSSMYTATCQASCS

Consider `CC(=O)/C(C)=N/O`, for which the Potency result in assay [1], in assay [2], in assay [3], in assay [4], in assay [5] and in assay [6] was “inactive” throughout.

For the compound `O=C(O)C1=CCNCC1`, the Potency entry in assay [1], in assay [2], in assay [3], in assay [4], in assay [5] and in assay [6] was “inactive” throughout.

Take `NS(=O)(=O)c1cccc2c1c([N+](=O)[O-])cc1nc(O)c(O)nc12`: the Potency result in assay [1], in assay [2], in assay [3], in assay [4], in assay [5] and in assay [6] was “inactive” each time.

Consider `C=C(C)C1CC=C(C(=O)O)CC1` (stereo not given), for which the Potency entry in assay [1], in assay [2], in assay [3], in assay [4], in assay [5] and in assay [6] was “inactive” in each case.

With `Nc1ccc(N2C(=O)c3ccccc3C2=O)c(Cl)c1`, the Potency result in assay [1], in assay [2], in assay [3], in assay [4], in assay [5] and in assay [6] was “inactive” throughout.

As to `O=c1[nH]c2cc(Cl)ccc2c(O)c1-c1ccc(Oc2ccccc2)cc1`, the Potency result in assay [1], in assay [2], in assay [3], in assay [4], in assay [5] and in assay [6] was “inactive” in each case.

Regarding `CCCCCCC/C=C\CCCCCCCCC(=O)O`, the Potency entry in assay [1], in assay [2], in assay [3], in assay [4], in assay [5] and in assay [6] was “inactive” in each case.

`COc1cc(C(O)CO)ccc1O` (stereo not given): the Potency entry in assay [1], in assay [3], in assay [4], in assay [5] and in assay [6] was “inactive” throughout. The Potency in assay [2] is 4.47 µM (active).

With `[N-]=[N+]=Nc1ccc(C(=O)CSC[C@H](NC(=O)CC[C@H](N)C(=O)O)C(=O)NCC(=O)O)cc1`, the Potency entry in assay [1], in assay [2], in assay [3], in assay [4], in assay [5] and in assay [6] was “inactive” each time.

On to `O=c1ccn([C@@H]2O[C@H](COP(=O)(O)OP(=O)(O)O)[C@@H](O)[C@H]2O)c(=O)[nH]1`, for which the Potency result in assay [1], in assay [2], in assay [3], in assay [4], in assay [5] and in assay [6] was “inactive” in each case.

Turning to `COc1ccccc1N1CCN(CCN(C(=O)c2ccc(F)cc2)c2ccccn2)CC1`, the Potency in assay [1] is 11.2 µM (active). In addition, the Potency result in assay [2], in assay [3], in assay [4], in assay [5] and in assay [6] was “inactive” throughout.

With `C#CC(N)CCC(=O)O` (stereo not given), the Potency entry in assay [1], in assay [2], in assay [3], in assay [4], in assay [5] and in assay [6] was “inactive” in each case.

`N[C@H](C(=O)O)[C@H]1C[C@@H]1C(=O)O`: the Potency entry in assay [1], in assay [2], in assay [3], in assay [4], in assay [5] and in assay [6] was “inactive” in each case.

As for `NCCCNCCCCNCCCN`, the Potency entry in assay [1], in assay [2], in assay [3], in assay [4] and in assay [5] was “inactive” each time. In assay [6], the Potency was 4.61 µM (active).

On to `Cc1nc(N=Nc2cc(S(=O)(=O)O)c3cc([N+](=O)[O-])cc(S(=O)(=O)O)c3c2)c(COP(=O)(O)O)c(C=O)c1O`, for which the Potency entry in assay [1], in assay [2], in assay [3], in assay [4], in assay [5] and in assay [6] was “inactive” throughout.

Turning to `Nc1nc2ccc(Cl)cc2c2nc(-c3ccco3)nn12`, the Potency entry in assay [1], in assay [2], in assay [3], in assay [4] and in assay [6] was “inactive” in each case. Also, in assay [5], the Potency is 1.46 µM (active).

Turning to `COc1ccc(CCN(C)CCc2ccc(OC)c(OC)c2)cc1OC`, the Potency in assay [1] was 6.31 µM (active). Further, the Potency entry in assay [2], in assay [3], in assay [4], in assay [5] and in assay [6] was “inactive” throughout.

For the compound `CO/N=C(\C(=O)N[C@@H]1C(=O)N2C(C(=O)O)=C(CSc3nc(=O)c(O)nn3C)CSC12)c1csc(N)n1` (stereo not given in full), the Potency result in assay [1], in assay [2], in assay [3], in assay [4], in assay [5] and in assay [6] was “inactive” each time.

In the case of `O=C(O)/C=C/c1cnc[nH]1`, the Potency entry in assay [1], in assay [2], in assay [3], in assay [4], in assay [5] and in assay [6] was “inactive” in each case.

Take `CN[C@H](CC(=O)O)C(=O)O`: the Potency entry in assay [1], in assay [2], in assay [3], in assay [4], in assay [5] and in assay [6] was “inactive” in each case.

Turning to `CC(C)(C)c1cc(/C=C(\C#N)C(N)=S)cc(C(C)(C)C)c1O`, the Potency in assay [1] is 11.2 µM (active); in assay [2] it was 4.47 µM (active). The Potency result in assay [3], in assay [4] and in assay [6] was “inactive” throughout.

On to `O=c1[nH]c(=O)c2nc3ccccc3nc2[nH]1`, for which the Potency entry in assay [1], in assay [2], in assay [3], in assay [4] and in assay [6] was “inactive” in each case.

`N#C/C(=C\c1ccc(O)c(O)c1)C(=O)NCCc1ccccc1`: the Potency in assay [1] was 3.98 µM (active); in assay [2] it was 1.12 µM (active). The Potency entry in assay [3], in assay [4] and in assay [6] was “inactive” in each case.

Take `O=C(O)CCC(=O)N1CCCC1C(=O)O` (stereo not given): the Potency entry in assay [1], in assay [2], in assay [3], in assay [4], in assay [5] and in assay [6] was “inactive” in each case.

Turning to `C/C(=C\c1ccc(C(=O)O)cc1)c1ccc2c(c1)C(C)(C)CCC2(C)C`, the Potency result in assay [1], in assay [2], in assay [3], in assay [4], in assay [5] and in assay [6] was “inactive” throughout. Also, in assay [7], the Potency was 27.3 µM (active). For the same compound, the activation in assay [8] was 0.324%.

For the compound `NC(N)=NC(N)=Nc1cccc(Cl)c1`, the Potency in assay [1] is 8.91 µM (active). In addition, the Potency result in assay [2], in assay [3], in assay [4] and in assay [6] was “inactive” in each case.

For `NC(=Nc1ccccc1)NC(=O)c1nc(Cl)c(N)nc1N`, in assay [1], the Potency is 14.1 µM (active). Also, the Potency result in assay [2], in assay [3], in assay [4] and in assay [6] was “inactive” throughout.

On to `O=[N+]([O-])c1cccc2cn[nH]c12`, for which the Potency result in assay [1], in assay [2], in assay [3], in assay [4] and in assay [6] was “inactive” each time.

Turning to `CCCCCCCCCC(=O)NC(CN1CCOCC1)[C@H](O)c1ccccc1` (stereo not given in full), the Potency in assay [1] is 12.6 µM (active). The Potency result in assay [2], in assay [3], in assay [4], in assay [5] and in assay [6] was “inactive” in each case.
